Shown are actives, neighbours in structure and some others; about 32% of the full set was active somewhere.
PostGolgi yeast – phenotypic screen on post-Golgi transport, primary screen | post-Golgi transport phenotypic cell assay | inhibition, % at 10 µM | actives 0.9% (n = 98,000) | AID 739, 2007;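 also: yeast cells grown in 1536-well plates; yeast grown about 18 h at 30C before absorbance read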
CYP2C19 inhib – blockers of cytochrome P450 2C19 activity – biochemical, luminescence, ADME assay, primary screen; P33261; CYP2C19 Supersomes, luciferin-H EGE luminescence, 30 min; inhibition, % at 5 µM; actives 21% (n = 96,000);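 active = CYP2C19 inhibition above a set limit at 5 µM in the primary screen, cut at about 50% in these data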
CYP2C9 inhib – blockers of cytochrome P450 2C9 activity – biochemical, luminescence, ADME assay, primary screen; P11712; CYP2C9 Supersomes, luciferin-H conversion; inhibition, % at 5 µM; actives 20% (n = 96,000); AID 777, 2007;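 active = blocking of liver enzyme CYP2C9 beyond about 50% at 5 µM, limit read from the data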
Target sequence (P11712 whole entry, looked up): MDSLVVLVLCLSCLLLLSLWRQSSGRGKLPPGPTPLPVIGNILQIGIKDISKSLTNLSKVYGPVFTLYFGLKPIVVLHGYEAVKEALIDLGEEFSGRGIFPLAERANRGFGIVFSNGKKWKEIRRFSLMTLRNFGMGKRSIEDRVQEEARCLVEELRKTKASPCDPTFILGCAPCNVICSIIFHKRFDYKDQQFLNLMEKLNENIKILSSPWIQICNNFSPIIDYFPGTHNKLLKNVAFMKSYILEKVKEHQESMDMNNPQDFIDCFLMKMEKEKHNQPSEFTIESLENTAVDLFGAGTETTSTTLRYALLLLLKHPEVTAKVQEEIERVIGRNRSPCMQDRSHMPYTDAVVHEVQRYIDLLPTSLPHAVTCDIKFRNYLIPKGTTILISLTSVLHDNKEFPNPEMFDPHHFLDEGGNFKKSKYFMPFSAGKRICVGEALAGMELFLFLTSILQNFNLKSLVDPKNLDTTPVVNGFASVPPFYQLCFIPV
CYP2C19 activ – human CYP2C19 activators, primary screen, biochemical, luminescence; AID 1025, 2008; recombinant CYP2C19, luciferin-H EGE luminescence; active compounds read high; 0 = fully inhibited enzyme, 1 = untreated enzyme; 96,000 tested, under 10 active; activation factor at 5 µM; Cytochrome P450 2C19 (Homo sapiens), P33261;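 active = activation factor of at least 2 at 5 µM in the primary screen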
PostGolgi ctrl – growth inhibition of yeast control strain, primary screen, counter-screen for post-Golgi transport modulator project | efflux-deficient yeast background strain, growth absorbance A615, 16 h | inhibition, % at 10 µM | actives 5% (n = 98,000)
CYP2C9 act – human CYP2C9 activators, primary screen, biochemical, luminescence; Cytochrome P450 2C9 (Homo sapiens), P11712; recombinant CYP2C9, luciferin-H conversion; active compounds read high; factor 1 = untreated enzyme, 0 = blocked; activation factor at 5 µM; actives 1.4% (n = 96,000); AID 1024, 2008;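 active = activation factor of 2 or more for CYP2C9 at a 5 µM dose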
Numbers stand for hits; 0 = inactive; - = no result shown. Rule as the data show it, unless noted: active = inhibition above about 30%; inactive = the rest.

SMILES	PostGolgi yeast	CYP2C19 inhib	CYP2C9 inhib	CYP2C19 activ	PostGolgi ctrl	CYP2C9 act
COc1ccccc1CN(C(=O)Cc1cccs1)C(C(=O)NC1CCCC1)c1ccncc1 (stereo unspecified)	0	77	0	0	0	0
CC1CCN(C(=O)CSc2nc3ccccc3[nH]2)CC1	0	74	0	0	0	0
O=C(CCCCCn1c(=O)[nH]c2ccsc2c1=O)NCc1ccc2c(c1)OCO2	0	0	63	0	0	0
Cc1nc(NCCCn2ccnc2)c2ccccc2n1	0	0	0	0	0	0
Cc1ccc(NC(=O)N2CCC(=O)N2)cc1	0	0	0	0	0	0
COCCn1nnnc1C(c1cccs1)N1CCN(c2cccc(C(F)(F)F)c2)CC1 (stereo unspecified)	0	0	0	0	0	0
O=C(CN1C(=O)c2ccccc2S1(=O)=O)Nc1ccc(S(=O)(=O)N2CCCCC2)cc1	0	0	62	0	0	0
CC1=NN(c2nc(-c3ccc(Cl)cc3)cs2)C(=O)C1	0	0	59.5	0	0	0
COCC(=O)N(C)C1(c2nnnn2CCOC(=O)Nc2cccc3ccccc23)CCCC1	0	0	0	0	0	0
O=C(/C=C/Nc1cccc(C(F)(F)F)c1)c1ccc(Oc2ncccn2)cc1	0	0	0	0	0	0
COC(=O)[C@H](Cc1ccccc1)NC(=O)NCc1ccccc1OC	0	0	0	0	0	0
Cc1cc(C(=O)CSc2nnc(-c3cccnc3)n2-c2ccccc2F)c(C)n1CC1CCCO1 (stereo unspecified)	0	78	65	0	0	0
COC(=O)COc1cccc(NC(=O)c2cccs2)c1	0	0	0	0	0	0
C=CCN1CCN(C(c2ccc(OC)c(OC)c2)c2nnnn2C(C)(C)C)CC1 (stereo unspecified)	0	0	0	0	0	0
O=C(CSc1nnc(-c2ccncc2)n1Cc1ccccc1)Nc1nccs1	0	74.6	53.5	0	0	0
Cn1c(/N=C/c2cccs2)nc2ccccc21	0	0	0	0	0	0
COC(=O)C1CSc2[nH]c(=O)sc2C1c1ccc(O)c(OC)c1 (stereo unspecified)	0	0	0	0	0	0
Cc1cccc(NC(=O)CS(=O)(=O)c2cn(C)c3ccccc23)c1C	0	0	0	0	0	0
CCCNC(=O)Cn1cnc2sc(C(=O)Nc3cc(OC)c(OC)c(OC)c3)c(C)c2c1=O	0	0	0	0	0	0
Cn1c(CNc2nc3ccccc3n2C)nc2ccccc21	0	70	0	0	0	0
Fc1ccc(-c2cc(C(F)(F)F)nc(NCC3CCCO3)n2)cc1 (stereo unspecified)	0	0	0	0	0	0
O=C(CCS(=O)(=O)c1ccc(Br)s1)NC1CCCCCC1	0	0	0	0	0	0
CC(=O)c1cccc(NC(=O)Nc2ccc3c(c2)N(C)C(=O)CS3)c1	0	68	59	0	0	0
O=[N+]([O-])c1ccc(Cl)c(/C=N/N2CCN(c3ccccc3)CC2)c1	0	0	0	0	0	2.9
CC(=O)c1cc(-c2ccccc2)n(CC(=O)NC2CCCC2)c1C	0	0	0	0	0	0
SMILES	PostGolgi yeast	CYP2C19 inhib	CYP2C9 inhib	CYP2C19 activ	PostGolgi ctrl	CYP2C9 act
COCCCNC(=S)NC1CC2CCCC(C1)N2Cc1cccs1 (stereo unspecified)	0	0	0	0	0	0
COc1ccc(CN2CCN(c3ncccn3)CC2)c(OC)c1	0	0	0	0	41.8	0
CCc1ccccc1N1CSC2=C(C#N)C(c3ccccc3F)CC(=O)N2C1 (stereo unspecified)	0	82	94	0	34	0
Cc1ccc(S(=O)(=O)N2CCC(C(=O)NCCCN3CCCCCC3)CC2)cc1	0	0	0	0	0	0
CCOc1ccc(NC(=O)CN(c2cc(C)cc(C)c2)S(=O)(=O)c2c(C)noc2C)cc1	0	-	-	-	0	-
CC1CCN(CC(=O)n2c3c(c4ccccc42)CCCC3)CC1	0	68	0	0	0	0
COc1cc(OC)cc(C(=O)N/N=C/c2ccc(OC)c(COc3ccc(F)cc3)c2)c1	0	0	0	0	0	0
O=S(=O)(Nc1cccnc1)c1ccc(Cl)cc1	0	85	85	0	0	0
Nc1nc(-c2ccccc2)cc(C(F)(F)F)n1	0	0	0	0	0	0
O=C(CN1CCOCC1)Nc1ccccc1NC(=O)C1CCN(c2ncccn2)CC1	0	0	0	0	0	0
COc1ccc(-n2c(NCCN(C)C)nc3sc4c(c3c2=O)CCCCC4)cc1	0	0	0	0	0	0
COCCNC(=O)C(c1ccc(C)cc1)N(C(=O)CCC(=O)Nc1ccccn1)C1CCCC1 (stereo unspecified)	-	0	0	0	-	0
Cc1cc(C)c(C#N)c(SCC(=O)OC2CCCCC2)n1	0	66.5	60.4	0	0	0
CCC(=O)Nc1cc(NC(=O)CSc2ncc(-c3ccc(F)cc3)n2Cc2ccco2)ccc1C	0	91	95	0	0	0
CC(C)(C)C(=O)Nc1nnc(CSCc2ccccc2F)s1	0	58.7	56.0	0	0	0
CN1CCN(c2ccccc2NC(=O)c2cc3ccccc3o2)CC1	0	0	0	0	0	0
CCCOC(=O)CSc1nnc(-c2ccccc2Cl)o1	0	67	0	0	0	0
Cc1nc(Oc2ccc(Cl)cc2)c2oc3ccccc3c2n1	0	0	0	0	0	0
CC12CCC(C(=O)Nc3cc(Cl)ccc3Cl)(C/C1=N\O)C2(C)C (stereo unspecified)	0	0	0	0	0	3.1
COc1cc(OC)c(C2CC(=O)N3CN(c4ccccc4C)CSC3=C2C#N)cc1OC (stereo unspecified)	0	0	86	0	0	0
O=C1N2CCSC2=NC1(Nc1nccs1)C(F)(F)F (stereo unspecified)	0	0	0	0	0	0
CCOc1ccc(CCNS(=O)(=O)c2c(C)n[nH]c2C)cc1OCC	0	0	0	0	0	0
CC(=O)NC(C)C(=O)OCC(=O)c1ccc(Cl)s1 (stereo unspecified)	0	0	0	0	36	0
COCCNC(=O)c1onc(CSc2ccc(F)c(F)c2)c1C(=O)O	0	0	0	0	0	0
Cc1onc(-c2ccccc2)c1C(=O)Nc1ccncc1	0	92	90	0	0	0
O=C(NCc1ccccc1Cl)c1ccc(Cn2cc(C(F)(F)F)ccc2=O)cc1	0	0	0	0	0	0
CCC(Sc1nc2sc(C(=O)OC)c(C)c2c(=O)n1N)C(=O)NCC1CCCO1 (stereo unspecified)	0	93.9	93.3	0	0	0
Clc1ccc(CNC2CCCC2)c(Cl)c1	0	77	0	0	0	0
